Screening data (PubChem)
This excerpt belongs to a sample that is enriched for hits.
DUX4 inh: blocks DUX4-driven transcriptional activation. 293T-iDUX4 ZSCAN4-Gaussia luciferase reporter, 24 h; active compounds read low. activity change, negative = inhibition, % (no concentration beside the values). 0.8% of 37,000 active. AID 1224904;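 active means mean inhibition of at least 10% in the main channel, exceeding the control channel by a set limit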
Hits are given with their value; n = inactive; ! = not active in a repeat.

SMILES | DUX4 inh
CO[C@@H]1CC[C@H]2CCN(C)C(=O)[C@H](C)CN(C)C(=O)c3cc(C#N)ccc3OC[C@@H]1O2 | n
COCC(=O)N1CC2(C1)CN(Cc1ccccn1)[C@@H](CO)c1[nH]c3cc(OC)ccc3c12 | n
CCCNC(=O)Nc1ccc2c(c1)OC[C@H](C)N(C(=O)CC)C[C@H](C)[C@@H](OC)CN(C)C2=O | n
Cc1cccc(-c2ccc(C3[C@@H]4CN(C(=O)Cc5ccncc5)C[C@H]3N4)cc2)c1 (stereo partly drawn) | n
Cc1noc(C)c1S(=O)(=O)N(C)C[C@@H]1OCCCC[C@H](C)Oc2ccc(NS(=O)(=O)c3cccs3)cc2C(=O)N([C@@H](C)CO)C[C@H]1C | n
COc1ccc2c3c([nH]c2c1)[C@@H](CO)N(C(=O)NC(C)C)CC31CN(C(=O)NC2CCCC2)C1 | n
O=C1N[C@H](c2ccccc2)COCc2cn(nn2)CC[C@@H]1Cc1ccc(C(F)(F)F)cc1 | n
Cc1ccccc1-c1ccc(C2[C@@H]3CN(Cc4ccc5c(c4)OCO5)C[C@H]2N3)cc1 (stereo partly drawn) | -37!
CO[C@@H]1CN(C)C(=O)c2ccc(NS(=O)(=O)c3ccccc3)cc2OC[C@H](C)N(C(=O)NC(C)C)C[C@@H]1C | n
CCCNC(=O)N1CC2(C1)CN(Cc1ccccc1)[C@H](CO)c1[nH]c3cc(OC)ccc3c12 | n
C[C@H]1CN([C@@H](C)CO)C(=O)c2c(c3ccccc3n2C)-c2ccccc2CO[C@@H]1CN(C)Cc1cccc(C(=O)O)c1 | n
C[C@H]1CC=CC[C@H](c2ccccc2)NC(=O)[C@@H](Cc2ccccc2)N(C)C(=O)c2ccccc2O1 (mixture of isomers) | n
CC(=O)NC[C@H]1[C@@H](c2ccc(-c3cccnc3)cc2)[C@@H](CO)N1C(=O)C1CCC1 | n
CCCNC(=O)N1CC2(C1)CN(Cc1ccc(F)cc1)[C@H](CO)c1[nH]c3cc(OC)ccc3c12 | n
O=C(c1ccc(F)cc1)N1CC[C@@H]2[C@H]1c1cc(C#Cc3ccccc3F)ccc1N[C@@H]2CO | n
O=C(Nc1cccc(F)c1)N1CCCCN2[C@H](C1)[C@@H](c1ccc(C#Cc3cccnc3)cc1)[C@@H]2CO | n
COCC(=O)N1CC[C@@H]2[C@H](CO)Nc3ccc(-c4ccc(C(=O)N(C)C)cc4)cc3[C@@H]21 | n
Cc1nn(C)cc1NC(=O)C[C@H]1CC[C@@H]2[C@H](COc3ccc(NC(=O)NC(C)C)cc3C(=O)N2C)O1 | n
O=C(c1ccccc1F)N1CC[C@H]2[C@H](CO)Nc3ccc(C#Cc4ccc(F)cc4)cc3[C@H]21 | n
N#Cc1cccc(-c2ccc(C3[C@@H]4CN(C(=O)Cc5ccncc5)C[C@H]3N4)cc2)c1 (stereo partly drawn) | -26.3!
CC(=O)N1CC(=O)N2[C@H](C1)[C@@H](c1ccc(C#Cc3cccnc3)cc1)[C@@H]2CO | n
OC[C@H]1[C@H](c2ccc(C#Cc3ccccc3F)cc2)[C@@H]2CN(Cc3cncnc3)CCCCN12 | n
C[C@H]1CN([C@@H](C)CO)C(=O)c2c(c3ccccc3n2C)-c2ccccc2CO[C@H]1CN(C)Cc1ccc(O)cc1 | n
CCCNC(=O)N[C@@H]1CC[C@@H](CC(=O)N2CCN(C)CC2)O[C@H]1CO | n
COc1cccc(C#Cc2ccc3c(c2)[C@H]2[C@H](CCN2C(=O)c2ccc(F)cc2)[C@H](CO)N3)c1 | n
SMILES | DUX4 inh
CN(C)C(=O)c1cccc(-c2ccc([C@@H]3[C@H](CO)N4C(=O)CN(C(=O)C5CCC5)C[C@@H]34)cc2)c1 | n
CCCC(=O)N1CC2(CCN(C(=O)NC(C)C)CC2)c2c([nH]c3cc(OC)ccc23)[C@H]1CO | n
C[C@H]1CN([C@@H](C)CO)C(=O)c2cc(NC(=O)c3ccncc3)ccc2O[C@@H]1CN(C)CC1CCCCC1 | n
COc1ccc2c3c(n(C)c2c1)[C@@H](CO)N(C(=O)c1ccc(F)cc1)CC31CN(C(C)=O)C1 | n
C[C@H](CO)N1C[C@H](C)[C@@H](CN(C)Cc2ccc(C(=O)O)cc2)OCc2cnnn2CCCC1=O | n
CCNC(=O)[C@H]1[C@H](CO)[C@H]2Cn3c(ccc(-c4cncnc4)c3=O)[C@H]2N1Cc1ccc2c(c1)OCO2 | n
CN(C)C(=O)c1cccc(-c2ccc(C3[C@H]4CNC[C@@H]3N4S(=O)(=O)Cc3ccccc3)cc2)c1 (stereo partly drawn) | n
CNC[C@@H]1Oc2ccc(NS(=O)(=O)c3ccc(Cl)cc3)cc2CC(=O)N([C@H](C)CO)C[C@H]1C | n
O=C(C[C@H]1CC[C@@H](NC(=O)c2ccc3c(c2)OCO3)[C@@H](CO)O1)NCc1ccc(Oc2ccccc2)cc1 | -45
COc1ccc2c3c(n(C)c2c1)[C@@H](CO)N(CC1CC1)CC31CCN(C(C)=O)CC1 | n
CN(C)C(=O)[C@@H]1[C@@H](CO)[C@@H]2Cn3c(ccc(C4=CCCCC4)c3=O)[C@@H]2N1Cc1ccccn1 | n
CC(C)CC#Cc1ccc([C@H]2[C@@H](CO)N3CCCCN(S(=O)(=O)Cc4ccccc4)C[C@H]23)cc1 | -14
O=C(Cc1ccccc1)N1CC[C@@H]2[C@@H](CO)Nc3ccc(-c4cccc(F)c4)cc3[C@@H]21 | n
C[C@H]1CN([C@@H](C)CO)C(=O)CCCn2nncc2CO[C@@H]1CN(C)Cc1ccc(C(F)(F)F)cc1 | n
c1cncc(CN2C[C@@H]3N[C@H](C2)C3c2ccc(-c3cccnc3)cc2)c1 (stereo partly drawn) | n
CO[C@H]1CN(C)C(=O)c2ccc(NS(=O)(=O)CC(F)(F)F)cc2OC[C@@H](C)N(C(=O)c2ccc3c(c2)OCO3)C[C@@H]1C | n
c1cncc(-c2ccc(C3[C@@H]4CN(Cc5ccc6c(c5)OCO6)C[C@H]3N4)cc2)c1 (stereo partly drawn) | -34!
O=C(C[C@@H]1C[C@@H]2c3cc(NC(=O)C4CCOCC4)ccc3O[C@@H]2[C@H](CO)O1)NCc1ccc2c(c1)OCO2 | n
O=C(c1ccc(F)cc1)N1CC[C@@H]2[C@H](CO)Nc3ccc(C#Cc4ccc(F)cc4)cc3[C@@H]21 | -20
COc1ccc2c3c([nH]c2c1)[C@H](CO)N(Cc1cc(F)ccc1F)CC31CN(C(=O)C2CCC2)C1 | -74
COc1ccccc1CNC(=O)C[C@@H]1C[C@H]2c3cc(NC(=O)Nc4ccccc4F)ccc3O[C@H]2[C@H](CO)O1 | n
COc1ccc2c3c(n(C)c2c1)[C@H](CO)N(CC1CC1)CC31CN(C(=O)Nc2ccc(F)cc2F)C1 | n
CO[C@@H]1CN(C)C(=O)c2ccc(NC(=O)c3cccc(F)c3)cc2OC[C@H](C)N(C(C)=O)C[C@@H]1C | n
C[C@@H]1CN([C@@H](C)CO)C(=O)c2c(c3ccccc3n2C)-c2ccccc2CO[C@@H]1CN(C)Cc1ccc(-c2ccccc2)cc1 | n
COc1ccc(C(=O)Nc2ccc3c(c2)C(=O)N(C)C[C@@H](OC)[C@@H](C)CN(C)[C@H](C)CO3)cc1 | n
Cc1cccc(S(=O)(=O)N2C[C@@H]3N[C@H](C2)C3c2ccc(-c3cncnc3)cc2)c1 (stereo partly drawn) | n
C(=C\c1ccc(C2[C@@H]3CN(Cc4ccccn4)C[C@H]2N3)cc1)/c1ccccc1 (stereo partly drawn) | -32
Cc1cccc(-c2ccc([C@H]3[C@@H](CO)N4C(=O)CN(C(=O)c5cnccn5)C[C@H]34)cc2)c1 | n
O=C(Nc1ccc(F)cc1)N1C[C@@H]2[C@H](c3ccccc31)[C@H](CO)N2C(=O)Cc1ccncc1 | n
C[C@H]1CN([C@@H](C)CO)C(=O)c2c(c3ccccc3n2C)-c2ccccc2CO[C@@H]1CN(C)Cc1cccc(O)c1 | -45
